Screening data as filed in PubChem.
A selection: hits, their analogues and other compounds. The true share with any hit is near 31%.
PLAP act: activates human placental alkaline phosphatase; P05187; purified PLAP enzyme, luminescent substrate read-out; stronger effect = higher value; activation fold at 20 µM; 96,000 compounds, 1.2% hits; AID 696; in the data active = activation fold above about 2
CYP2C9 activ: increases human cytochrome P450 2C9 activity; recombinant CYP2C9, luciferin-H conversion, luminescence; stronger effect = higher value; factor 1 = untreated enzyme, 0 = blocked; activation factor at 5 µM; 96,000 compounds, 1.4% hits;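 active = activation factor of 2 or more for CYP2C9 at a 5 µM dose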;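 also: 0 = sulfaphenazole-blocked wells and 1 = vehicle-only wells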
Target sequence (P11712 whole entry, looked up): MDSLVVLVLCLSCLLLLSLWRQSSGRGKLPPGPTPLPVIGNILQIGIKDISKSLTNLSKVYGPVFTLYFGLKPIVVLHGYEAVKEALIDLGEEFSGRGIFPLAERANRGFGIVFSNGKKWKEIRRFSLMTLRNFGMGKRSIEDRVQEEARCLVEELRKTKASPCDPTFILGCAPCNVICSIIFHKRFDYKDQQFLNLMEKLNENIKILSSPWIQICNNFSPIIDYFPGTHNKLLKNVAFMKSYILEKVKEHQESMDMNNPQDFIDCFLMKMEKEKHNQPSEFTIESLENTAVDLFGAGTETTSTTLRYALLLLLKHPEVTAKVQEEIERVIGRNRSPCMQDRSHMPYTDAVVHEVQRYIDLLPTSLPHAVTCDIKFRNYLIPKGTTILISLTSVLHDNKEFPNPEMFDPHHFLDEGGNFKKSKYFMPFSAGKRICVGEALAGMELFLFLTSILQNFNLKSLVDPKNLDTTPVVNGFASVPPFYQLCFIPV
CYP2C19 act: activators of human cytochrome P450 2C19. recombinant CYP2C19, luciferin-H EGE luminescence; stronger effect = higher value; 0 = fully inhibited enzyme, 1 = untreated enzyme. activation factor at 5 µM. P33261. 96,000 tested, under 10 active;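 active = activation factor of at least 2 at 5 µM in the primary screen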;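 also: 0 = wells with 2.5 mM tranylcypromine and 1 = vehicle-only wells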
CYP2C9 inh: blocks human cytochrome P450 2C9. P11712. CYP2C9 Supersomes, luciferin-H conversion, luminescence. inhibition, % at 5 µM. 96,000 compounds, 20% hits. AID 777;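 active = blocking of liver enzyme CYP2C9 beyond about 50% at 5 µM, limit read from the data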
CYP2C19 inhib: inhibitors of human CYP2C19; 96,000 compounds, 21% hits; P33261; inhibition, % at 5 µM; CYP2C19 Supersomes, luciferin-H EGE luminescence, 30 min;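 active = CYP2C19 inhibition above a set limit at 5 µM in the primary screen, cut at about 50% in these data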;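 also: plate controls were negative control wells for no effect and 2.5 mM tranylcypromine positive control for full effect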
Numbers without * were called inactive.

What do the screens show for `COC(=O)CCCCCNc1ccc(C(=O)OC)cc1N`?
PLAP act: 1.6; CYP2C9 activ: 0.8; CYP2C19 act: 0.2; CYP2C9 inh: 15.7; CYP2C19 inhib: 83.9*

How did CC1CCCCN1CCNC(=O)C1CCN(S(=O)(=O)c2cccc3cccnc23)CC1 (centres undefined) do in these assays?
PLAP act: 1.4; CYP2C9 activ: 0.9; CYP2C19 act: 0.8; CYP2C9 inh: 8.5; CYP2C19 inhib: 17.0

Results for Cc1ccc(-n2ncc3c(=O)n(CC#N)cnc32)cc1 ?
PLAP act: 0.7; CYP2C9 activ: 1; CYP2C19 act: 0.9; CYP2C9 inh: 1.3; CYP2C19 inhib: 9.7

What do the screens show for `CC(C)NC(=O)NC(=O)CSc1nncn1C`?
PLAP act: 1.2; CYP2C9 activ: 1; CYP2C19 act: 1.1; CYP2C9 inh: -3.6; CYP2C19 inhib: -7.5

Results for Cc1ccc(-c2nnc(N3CCOCC3)c3ccccc23)cc1S(=O)(=O)NCC1CCCO1 (centres undefined) ?
PLAP act: 1.5; CYP2C9 activ: 0.3; CYP2C19 act: 0.5; CYP2C9 inh: 71.3*; CYP2C19 inhib: 47.3

How did COc1cccc2c(=O)n(CC(=O)Nc3cccc(F)c3)ccc12 do in these assays?
PLAP act: 0.7; CYP2C9 activ: 0.8; CYP2C19 act: 0.6; CYP2C9 inh: 16.8; CYP2C19 inhib: 40.7

Results for NC(=S)NNc1cc(Cl)cc(Cl)c1 ?
PLAP act: 0.8; CYP2C9 activ: 0.7; CYP2C19 act: 0.8; CYP2C9 inh: 30.9; CYP2C19 inhib: 19.5

Results for CCC(CC)NC(=O)COC(=O)c1ccc(NS(=O)(=O)c2ccc3c(c2)OCCO3)cc1 ?
PLAP act: 1.9; CYP2C9 activ: 0; CYP2C19 act: 0.2; CYP2C9 inh: 98.6*; CYP2C19 inhib: 84.4*

Results for COc1ccc(NCC(=O)Nc2ccccc2C#N)cc1Cl ?
PLAP act: 1.2; CYP2C9 activ: 0.4; CYP2C19 act: 0.1; CYP2C9 inh: 59.0*; CYP2C19 inhib: 94.9*

What do the screens show for `O=C(COC(=O)c1cccnc1)c1ccc(Cl)c(Cl)c1`?
PLAP act: 1.2; CYP2C9 activ: 0.6; CYP2C19 act: 0.2; CYP2C9 inh: 39.0; CYP2C19 inhib: 77.4*

What do the screens show for `CCn1c(SCC(=O)Nc2nc3ccccc3s2)nc2c(c1=O)SC(C)C2` (centres undefined)?
PLAP act: 1.3; CYP2C9 activ: 0; CYP2C19 act: 0; CYP2C9 inh: 98.4*; CYP2C19 inhib: 96.7*

Results for COc1ccc(NC(=O)C2=C(C)C(=O)OC23CCC(C)CC3)c(OC)c1 (centres undefined) ?
PLAP act: 1.2; CYP2C9 activ: 0.2; CYP2C19 act: 0.1; CYP2C9 inh: 76.7*; CYP2C19 inhib: 87.1*

How did CCn1c(SCC(=O)NCCc2ccccc2)nnc1-c1cccs1 do in these assays?
PLAP act: 0.9; CYP2C9 activ: 0.7; CYP2C19 act: 0.7; CYP2C9 inh: 32.0; CYP2C19 inhib: 32.4

Results for Cc1sc2ncnc(SCC(=O)NC3CC3)c2c1C ?
PLAP act: 1; CYP2C9 activ: 0.7; CYP2C19 act: 0.8; CYP2C9 inh: 30.1; CYP2C19 inhib: 24.5

What do the screens show for `N#Cc1cccc(NC(=O)N2CCC(c3nc4c(nnn4Cc4cccc(Cl)c4)c(=O)[nH]3)CC2)c1`?
PLAP act: 1.2; CYP2C9 activ: 1.2; CYP2C19 act: 1.2; CYP2C9 inh: -18.2; CYP2C19 inhib: -17.7

What do the screens show for `Cc1ccccc1CS(=O)(=O)c1cnc2ccccc2n1`?
PLAP act: 1; CYP2C9 activ: 2.3*; CYP2C19 act: 0.1; CYP2C9 inh: -129.2; CYP2C19 inhib: 93.2*

Results for Cc1ccc(C(CC(=O)NCc2ccco2)c2ccccc2)c(O)c1 (centres undefined) ?
PLAP act: 1; CYP2C9 activ: 0.5; CYP2C19 act: 0.4; CYP2C9 inh: 45.5; CYP2C19 inhib: 60.8*

Results for Cc1ccc(N(CC(=O)NCc2ccc(F)cc2)S(=O)(=O)c2cccs2)cc1 ?
PLAP act: 1; CYP2C9 activ: 0.4; CYP2C19 act: 0; CYP2C9 inh: 62.7*; CYP2C19 inhib: 99.1*

Results for Cc1cc(Oc2ccccc2)nc(SCC(=O)Nc2ccc(Cl)cc2Cl)n1 ?
PLAP act: 0.9; CYP2C9 activ: 0.1; CYP2C19 act: 0; CYP2C9 inh: 93.3*; CYP2C19 inhib: 99.2*

What do the screens show for `Cc1ccc(S(=O)(=O)/N=C(/Nc2nc(C)cc(C)n2)N2CCOCC2)cc1`?
PLAP act: 1.2; CYP2C9 activ: 1; CYP2C19 act: 1; CYP2C9 inh: 4.0; CYP2C19 inhib: -3.9

Results for N#C/C(=C\C1CC=CCC1)c1nc2ccccc2[nH]1 (centres undefined) ?
PLAP act: 0.8; CYP2C9 activ: 0.5; CYP2C19 act: 0.8; CYP2C9 inh: 48.7; CYP2C19 inhib: 17.0

Results for COc1ccc(NC2CC(=O)N(c3ccccc3)C2=O)cc1 (centres undefined) ?
PLAP act: 0.9; CYP2C9 activ: 1; CYP2C19 act: 0.5; CYP2C9 inh: -3.1; CYP2C19 inhib: 54.7*

How did COc1cc(C(=O)Nc2ccc(OCC(=O)O)cc2)cc(OC)c1OC do in these assays?
PLAP act: 1.1; CYP2C9 activ: 1.1; CYP2C19 act: 1.2; CYP2C9 inh: -7.1; CYP2C19 inhib: -15.5

How did COc1ccc(S(=O)(=O)Nc2c3ccccc3nc(=O)n2-c2ccccc2)cc1 do in these assays?
PLAP act: 1.1; CYP2C9 activ: 0.8; CYP2C19 act: 0.9; CYP2C9 inh: 15.5; CYP2C19 inhib: 14.6

Results for CCC(=O)NC(=S)Nc1ccc(S(=O)(=O)NC(C)C)cc1 ?
PLAP act: 0.9; CYP2C9 activ: 0.8; CYP2C19 act: 0.9; CYP2C9 inh: 15.4; CYP2C19 inhib: 11.1

How did O=C(COc1ccccc1Cl)NCCCN1CCOCC1 do in these assays?
PLAP act: 1.3; CYP2C9 activ: 1; CYP2C19 act: 0.4; CYP2C9 inh: 3.2; CYP2C19 inhib: 56.7*

Results for COC(=O)c1cc(Br)c(=O)n(CCc2ccc(F)cc2)c1 ?
PLAP act: 0.6; CYP2C9 activ: 0.4; CYP2C19 act: 0.1; CYP2C9 inh: 55.6*; CYP2C19 inhib: 93.9*

Results for CC(NC(=O)c1ccc2c(c1)OCO2)C1CCCO1 (centres undefined) ?
PLAP act: 1; CYP2C9 activ: 1.1; CYP2C19 act: 1; CYP2C9 inh: -11.4; CYP2C19 inhib: -1.2

How did CCc1ccc(C2CC(c3ccccc3)n3ncnc3N2)cc1 (centres undefined) do in these assays?
PLAP act: 1.1; CYP2C9 activ: 0.5; CYP2C19 act: 0.1; CYP2C9 inh: 48.2; CYP2C19 inhib: 88.4*

What do the screens show for `Cc1cc(OCC(=O)Nc2ccncc2)c(C)cc1Br`?
PLAP act: 1; CYP2C9 activ: 0; CYP2C19 act: 0; CYP2C9 inh: 99.7*; CYP2C19 inhib: 100.0*

Results for COC(=O)C1=C(C)Nc2ncnn2C1c1ccc(OCc2ccccc2)cc1 (centres undefined) ?
PLAP act: 0.9; CYP2C9 activ: 1; CYP2C19 act: 1.1; CYP2C9 inh: -0.7; CYP2C19 inhib: -10.6
